hcDAF12 agonist – H. contortus DAF-12 nuclear receptor activators, primary screen, cell-based, luminescence, HEK293, lit1-tk-luc reporter; HEK293 hcDAF-12 lit1-tk-luc reporter; 0% DMSO, 100% Δ7-dafachronic acid; activation, % at 6.8 µM; 370,000 tested, 1.4% active; AID 652067, 2013;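 active means activation above the mean of all tested compounds plus 3 SD, cut at about 5.5% in these data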;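 further: 100% = response to 3 µM Δ7-dafachronic acid high control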
DAX1 inh-1 – DAX1 (NR0B1) inhibitors, primary screen, cell-based, HEK293, Gal4-DAX1, luciferase luminescence. Nuclear receptor subfamily 0 group B member 1 (Homo sapiens), P51843. HEK293 Gal4-DAX1 luciferase reporter. inhibition, % at 6.75 µM. 340,000 tested, 0.99% active;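 active means inhibition above the mean over all tested compounds plus 3 SD, cut at about 4.2% in these data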;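 further: 0% = DAX1-transfected cells with DMSO and 100% = empty-vector control cells with DMSO; inhibition shows as a rise in luminescence from relieved DAX1 repression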
Target sequence (P51843 207-470 limits assumed): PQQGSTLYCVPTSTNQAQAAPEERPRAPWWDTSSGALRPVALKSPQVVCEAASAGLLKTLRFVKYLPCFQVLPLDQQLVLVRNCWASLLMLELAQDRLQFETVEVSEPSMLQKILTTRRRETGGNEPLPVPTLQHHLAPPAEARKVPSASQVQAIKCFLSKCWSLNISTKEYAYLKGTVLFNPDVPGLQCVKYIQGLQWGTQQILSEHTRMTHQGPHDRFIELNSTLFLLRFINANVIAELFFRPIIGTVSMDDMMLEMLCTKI
hgDAF-12 ag – H. glycines DAF-12 receptor agonists, primary screen, cell-based, luminescence, HEK293, GAL4 fusion, UAS-luciferase | Nuclear hormone receptor DAF-12 (Heterodera glycines), GAL4 fusion | HEK293 GAL4-hgDAF12 UAS-luciferase reporter, agonist luminescence; normalized to butyrate control | activation, % at 6.8 µM | 370,000 tested, 1.8% active | AID 687014, 2013;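 active means activation above a cutoff set at the mean of all screened compounds plus 3 SD, cut at about 10% in these data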;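 further: 0% = DMSO wells and 100% = sodium butyrate wells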
ssDAF12 agonist – S. stercoralis DAF-12 nuclear receptor activators, primary screen, cell-based, luminescence, HEK293, GRIP1 co-expression, lit1-tk-luc; Nuclear hormone receptor DAF-12 (Strongyloides stercoralis); HEK293 ssDAF-12/GRIP1 lit1-tk-luc reporter; % of 3 µM dafachronic acid response; activation, % at 6.8 µM; 370,000 tested, 1% active;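 active means activation above the mean over all tested compounds plus 3 SD, cut at about 0.9% in these data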;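 further: 0% = DMSO-only wells and 100% = 3 µM delta7-dafachronic acid wells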
DAX1 inh-2 – DAX1 (NR0B1) inhibitors on StAR promoter, primary screen, cell-based, luminescence, SF-1 (NR5A1), full-length DAX-1 | inhibition, % at 6.8 µM | 370,000 tested, 1.1% active | HEK293T StAR-luciferase reporter, SF-1/DAX-1 repression relief | AID 652010, 2013;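 active means inhibition above the mean over all tested compounds plus 3 SD, cut at about 3.6% in these data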;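 further: 0% = DAX-1 cells with DMSO and 100% = cells lacking DAX-1 with DMSO; higher inhibition means more luminescence from relief of DAX-1 repression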
The depositor's hits bear a star; x = not tested or not shown. Only some compounds are listed: those with a hit (about 4.1% of all), similar ones and a draw of the others.

SMILES | hcDAF12 agonist | DAX1 inh-1 | hgDAF-12 ag | ssDAF12 agonist | DAX1 inh-2
C/C(=N\NC(=O)c1ccccc1C)c1ccc(NC(=O)c2cccs2)cc1 | 2 | 1 | 12* | -1 | 3
Cc1cccc(CNC(=O)c2sc(=O)n(Cc3c(C)cccc3C)c2C)c1 | -3 | x | -3 | 0 | -1
O=C(COC(=O)c1ccc(O)cc1O)NC(=O)NCc1ccccc1 | -3 | 0 | 1 | -1 | 0
CC(=O)Nc1ccc2nc(-c3ccc(Br)o3)[nH]c2c1 | 2 | -1 | 11* | 0 | 1
CNc1cccc(-c2cccc(C(=O)N3CCOCC3)c2)n1 | 1 | x | 2 | 0 | 0
Cc1cccn2cc(CCNC(=O)c3ccc(Br)o3)nc12 | 6.0* | 1 | 5 | 1.3* | 1
O=C(N/N=C/c1cn(-c2ccccc2)nc1-c1cccnc1)c1cccnc1 | -2 | 0 | -1 | -2 | -2
Cc1[nH]n(-c2ccccc2)c(=O)c1/C=N/N(C)c1ccccc1 | 3 | 0 | 0 | 1.8* | 0
Cc1ccc(-c2nc3ccc(Cl)cn3c2CC(C)(C)C)cc1 | 0 | 0 | 3 | -1 | 1
CCCCCCCCN1C(=O)[C@@H](CC(=O)N2CCN(C(=O)C3CC3)CC2)C[C@@]2(C(=O)OC)C1=C[C@H](C1CCCC1)O[C@@H]2C | 1 | x | 0 | -1 | 1
O=C(NC1CCCCC1)OC[C@@H]1CSCCS(=O)(=O)N1 | -1 | x | -2 | -1 | 2
Cc1cccnc1Nc1nc(-c2ccc(O)cc2)cs1 | 0 | 2 | 9 | -1 | 2
CCN(Cc1ccccc1)S(=O)(=O)c1cc(C(=O)NC2CCCCCC2)ccc1OC | 0 | -2 | -4 | -2 | -1
O=C(Nc1ccc2c(c1)Cc1ccccc1-2)c1ccccc1F | 1 | 4 | 11* | 0 | 1
Oc1ccccc1N=Cc1c(O)ccc2ccccc12 | 5.9* | -2 | -3 | 1 | -1
CCCCN(C(=O)C1CCCO1)c1c(N)n(CCC)c(=O)[nH]c1=O (centres undefined) | -1 | 1 | -1 | -1 | 0
Oc1ccc2ccccc2c1C=Nc1ccccc1Br | 0 | 1 | 2 | 0 | 0
CC(C)c1ccc(/C=N/NC(=O)c2c(Cl)cnn2C)cc1 | 1 | -1 | 13* | 0 | 3
COC(=O)C1=C(C)N(Cc2ccccc2C(F)(F)F)C(=NCc2cccc(C(F)(F)F)c2)NC1c1cccc(Cl)c1 (centres undefined) | 2 | x | 1 | 0 | -1
Cn1c(C(=O)NCc2ccc3c(c2)OCO3)cc2sccc21 | 6.2* | 0 | 1 | -1 | -1
COc1ccc2nc3sc(C(=O)N4CCN(C)CC4)cc3cc2c1 | 0 | 1 | 1 | -1 | 1
Cc1ccc(NC(=O)c2cc3ccccc3o2)cc1S(=O)(=O)N(C)C | 3 | 3 | 11* | 0 | 1
O=[N+]([O-])c1cnc2ccccc2c1Sc1ccccc1 | 3 | x | 1 | -1 | x
Cc1occc1C(=O)n1nnc2ccccc21 | 5.8* | x | -2 | -1 | -1
S=C(N/N=C/c1ccc(Br)cc1)N1CCCCC1 | 3 | 6.7* | 10 | 1.2* | 2
CC(=O)c1ccccc1NS(=O)(=O)c1ccccc1Cl | -2 | 0 | 12* | -1 | 0
O=C(C[n+]1cc(Br)cc2ccccc21)c1ccccc1 | 3 | 0 | 1 | 0 | 0
